This is an account of results in PubChem BioAssay AID720700 (The Scripps Research Institute Molecular Screening Center, 2013).

Hit rate of the full screen: of about 370,000 compounds, about 3,100 (0.84%) were called active. Rule as the data show it: active = inhibition above about 9.5%; inactive = the rest. Shown is part of a subset that was picked to be rich in actives.

For the test, the target named is 1-phosphatidylinositol 4,5-bisphosphate phosphodiesterase gamma-1 (Homo sapiens) (UniProt P19174). The test can be described thus: blockers of human PLCG1 activity – biochemical, fluorescence, purified enzyme, primary screen (AID 720700). As to conditions: purified PLC-gamma1, fluorogenic substrate, at 12.2 µM, stronger effect = higher value.
Sequence of 1-phosphatidylinositol 4,5-bisphosphate phosphodiesterase gamma-1 (Homo sapiens) (P19174 whole entry, looked up): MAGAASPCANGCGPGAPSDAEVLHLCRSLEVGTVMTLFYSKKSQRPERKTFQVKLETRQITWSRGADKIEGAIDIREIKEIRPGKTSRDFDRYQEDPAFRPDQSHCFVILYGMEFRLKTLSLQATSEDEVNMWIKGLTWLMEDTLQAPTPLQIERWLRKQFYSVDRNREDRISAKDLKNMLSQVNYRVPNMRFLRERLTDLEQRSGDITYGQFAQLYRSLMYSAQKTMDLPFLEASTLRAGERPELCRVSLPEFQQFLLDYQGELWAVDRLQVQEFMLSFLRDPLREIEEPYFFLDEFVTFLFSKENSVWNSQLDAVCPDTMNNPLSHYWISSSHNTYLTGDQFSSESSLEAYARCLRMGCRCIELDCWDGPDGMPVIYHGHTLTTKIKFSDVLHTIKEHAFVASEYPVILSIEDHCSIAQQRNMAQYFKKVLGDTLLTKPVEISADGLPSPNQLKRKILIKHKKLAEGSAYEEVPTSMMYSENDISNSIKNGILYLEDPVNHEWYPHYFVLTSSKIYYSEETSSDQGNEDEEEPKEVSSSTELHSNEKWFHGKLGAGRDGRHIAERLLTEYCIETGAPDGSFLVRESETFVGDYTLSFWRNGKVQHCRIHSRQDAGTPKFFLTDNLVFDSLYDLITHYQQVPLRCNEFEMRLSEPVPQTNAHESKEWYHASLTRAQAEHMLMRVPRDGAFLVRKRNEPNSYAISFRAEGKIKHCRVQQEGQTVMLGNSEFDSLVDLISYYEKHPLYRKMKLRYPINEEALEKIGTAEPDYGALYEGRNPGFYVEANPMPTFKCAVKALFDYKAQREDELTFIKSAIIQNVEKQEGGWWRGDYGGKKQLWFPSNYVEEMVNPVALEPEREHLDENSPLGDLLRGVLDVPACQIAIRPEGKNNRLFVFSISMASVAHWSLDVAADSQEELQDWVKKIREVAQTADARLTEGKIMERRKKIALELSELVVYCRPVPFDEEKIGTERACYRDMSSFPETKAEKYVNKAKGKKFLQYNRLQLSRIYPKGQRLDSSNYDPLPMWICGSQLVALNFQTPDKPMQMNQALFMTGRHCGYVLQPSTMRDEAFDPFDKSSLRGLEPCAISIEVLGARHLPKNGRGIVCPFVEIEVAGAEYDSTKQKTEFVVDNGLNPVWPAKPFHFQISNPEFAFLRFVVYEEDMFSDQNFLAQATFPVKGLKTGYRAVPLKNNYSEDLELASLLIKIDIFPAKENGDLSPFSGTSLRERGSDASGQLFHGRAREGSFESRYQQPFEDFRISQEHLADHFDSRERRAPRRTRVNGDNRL
Consider `COc1ccc(NS(=O)(=O)c2ccc(C)c(C(=O)NCC(c3cccs3)N3CCOCC3)c2)cc1` (stereo unspecified), for which the inhibition (commonly the change of the read-out against control, counted positive when it falls) is -3.99% (inactive).

On to `COc1ccc(CCNC(=O)COC(=O)Cc2cccc(F)c2)cc1`, for which the inhibition is -3.08% (inactive).

In the case of `CCc1cc(C(=O)c2ccc(OC)cc2)c(NC(=O)CN2CCN(C)CC2)s1`, the inhibition is -5.73% (inactive).

In the case of `COc1ccccc1C(=O)N1C(CC(=O)Nc2ccccc2C)C(=O)NC2CCCCC21` (stereo unspecified), the inhibition is 9.7% (active).

Turning to `CCC(C)[C@@H](C(=O)OC)N(CCc1cn(Cc2ccccc2)nn1)S(=O)(=O)c1ccccc1Br` (stereo partly specified), the inhibition is 2.53% (inactive).

Turning to `CN(C)/C=C(/C(=O)c1ccc(Cl)cc1)S(=O)(=O)c1ccccc1`, the inhibition was 11.6% (active).

`C[C@@H]1CN([C@@H](C)CO)C(=O)c2cccc(NC(=O)Nc3cccc4ccccc34)c2O[C@H]1CN(C)S(=O)(=O)c1ccccc1F`: the inhibition was -11.6% (inactive).

Consider `COC(=O)C[C@@H]1CC[C@@H]2[C@@H](COc3ccc(NC(=O)Nc4ccc(F)c(F)c4)cc3C(=O)N2C)O1`, for which the inhibition was 1.9% (inactive).

Consider `O=c1c2ccccc2c(-c2ccc(Br)cc2)nn1Cc1ccccc1`, for which the inhibition is -0.25% (inactive).

On to `C=CCNc1nc(N)c([N+](=O)[O-])c(NC2CCCCC2)n1`, for which the inhibition was 4.77% (inactive).

`COc1ccc2[nH]c3c(c2c1)CCN1C(=O)C(CC(=O)NCCc2ccccn2)C[C@H](C(=O)N2CCOCC2)[C@@]31C` (stereo partly specified): the inhibition was 0.01% (inactive).

With `Cc1ccc(C(=O)N2CCCC2)c(F)c1F`, the inhibition is 2.59% (inactive).

As for `CC(=O)OC12CCCN(C1)/C(=C/c1ccncc1)C2` (stereo unspecified), the inhibition was -7.4% (inactive).

With `COCCCNC(=O)C1CC(=O)N(c2ccc(C)cc2)C1` (stereo unspecified), the inhibition is -0.12% (inactive).

In the case of `COc1cccc(CNC(=O)CNS(=O)(=O)c2ccc3nc(C)sc3c2)c1OC`, the inhibition is 2.68% (inactive).

`O=C(NCC1COc2ccccc2O1)c1ccc(NC(=O)c2cc(F)ccc2F)cc1` (stereo unspecified): the inhibition is -4.17% (inactive).

Consider `O=C(OC12CCCN(C1)/C(=C/c1ccccc1)C2)c1ccco1` (stereo unspecified), for which the inhibition is 6.33% (inactive).

In the case of `CC(=O)c1c(C)[nH]c(C(=O)OCC(=O)Nc2cc(S(=O)(=O)N3CCCCC3)ccc2C)c1C`, the inhibition was 11.4% (active).

Regarding `COc1cccc(CCNC(=O)COc2cccc3c2OC(C)(C)C3)c1`, the inhibition was 3.51% (inactive).

On to `Cc1ccc(S(=O)(=O)NC(=O)COc2ccccc2C)cc1`, for which the inhibition was -1.05% (inactive).

With `Cc1ccc(S(=O)(=O)N2CCN(C(=O)Cc3sc(C)nc3-c3ccc(F)cc3)CC2)c(C)c1`, the inhibition is -4.71% (inactive).

As for `C(=C\c1ccccc1)/CSc1nnc(-c2cccnc2)n1Cc1ccco1`, the inhibition is -1.89% (inactive).

Take `O=C(NCc1ccc(Cl)cc1)C1CCCN(c2nc3ccccc3o2)C1` (stereo unspecified): the inhibition is 1.63% (inactive).

Turning to `Cc1ccc(C2CC(c3cccc(NS(C)(=O)=O)c3)=NN2S(C)(=O)=O)cc1` (stereo unspecified), the inhibition was 2.31% (inactive).

In the case of `Cc1ccc(-c2csc(N(Cc3ccco3)C(=O)c3cccs3)n2)cc1`, the inhibition was 0.51% (inactive).

On to `O=[N+]([O-])c1cc(C(F)(F)F)ccc1NCCc1ccncc1`, for which the inhibition was -0.57% (inactive).

Regarding `O=C(NCc1ccc(F)cc1F)[C@@H]1CCCN1C(=O)[C@@H]1CCCN1C(=O)c1cccc(Cl)c1`, the inhibition is 11% (active).

For `Cc1nc(-c2ccc(F)cc2)c(CC(=O)N2CCN(S(=O)(=O)c3ccc(F)cc3)CC2)s1`, the inhibition was 12.6% (active).

Take `O=c1c([N+](=O)[O-])cc(C(F)(F)F)cn1Cc1cccc(Cl)c1`: the inhibition is 11.6% (active).

On to `C[C@H](CO)N1C[C@H](C)[C@@H](CN(C)C(=O)C2CCCCC2)OCc2cnnn2CCCC1=O`, for which the inhibition was 0.86% (inactive).

As to `CC1(C)CC(=O)C=C(NC2CC(C)(C)NC(C)(C)C2)C1`, the inhibition is 9.6% (active).

For `O=C(CNCCO)NC12CC3CC(CC(C3)C1)C2`, the inhibition is 9.27% (inactive).

Regarding `CCOC(=O)[C@]12CCCC3=C1N(CCC3)C(=O)[C@@H](CC(=O)N1CCSCC1)C2`, the inhibition is 4.63% (inactive).

For `C[C@H]1CN(c2ccc(Br)cc2)C(=O)[C@@H]1CC(=O)Nc1ccc(Br)cc1`, the inhibition was -2.46% (inactive).

For the compound `CCCCn1c(CN2CCN(CCO)CC2)nc2ccccc21`, the inhibition was 0.96% (inactive).

In the case of `CCc1ccccc1N(CC(=O)NCCSCc1ccco1)S(C)(=O)=O`, the inhibition was -1.22% (inactive).

With `CCc1ccc(-c2nc(SCC(=O)NC3CCCC3)n[nH]2)cc1`, the inhibition is 9.58% (active).

For `CCOC(=O)C1=C(C)NC2=C(C(=O)CC(C)(C)C2)C1c1ccc2c(c1)OCO2` (stereo unspecified), the inhibition was -75.8% (inactive).

In the case of `O=C1CS(=O)CN1c1ccc(Oc2ccccc2)cc1` (stereo unspecified), the inhibition is 12% (active).

Take `O=C(NCc1cccnc1)c1cc(C2CCCCN2C(=O)CCc2ccccc2)on1` (stereo unspecified): the inhibition is 12.8% (active).

As for `O=C(C1CCN(S(=O)(=O)c2ccccc2)CC1)N1CCN(C2CCCCC2)CC1`, the inhibition was -0.77% (inactive).

Regarding `COc1ccc(/C(C)=N/N2CCOCC2)c(O)c1`, the inhibition is 15.9% (active).

As to `CC(=O)c1cc(-c2ccc3ccccc3c2)c(=O)n2c1CCC2`, the inhibition is -43.4% (inactive).

For `C[C@H]1[C@H](NC(=O)c2cccc(N(C)C)c2)CC[C@@]23CCCN2C(=O)CCC[C@@H]13`, the inhibition is -87.5% (inactive).

As for `CC[C@]12c3[nH]c4ccc(Cl)cc4c3CCN1C(=O)[C@@H](CC(=O)NCCN1CCOCC1)C[C@@H]2C(=O)N1CCN(C(=O)C2CC2)CC1`, the inhibition is 0.47% (inactive).

Regarding `C[C@@H]1CN([C@H](C)CO)C(=O)CCCn2nncc2CO[C@@H]1CN(C)C(=O)OCc1ccccc1`, the inhibition is 5.09% (inactive).

As for `CCOC(=O)[C@]12CCCCC/C=C\1N(Cc1ccc(OC)cc1)C(=O)[C@H]2CC(=O)NCc1ccc(C)o1`, the inhibition was 0.82% (inactive).

In the case of `CC(C)C(NC(=O)C1CCC(C(C)(C)C)CC1)C(=O)NCCCN1CCCCC1` (stereo unspecified), the inhibition is 10.2% (active).

For `CC(C)N1CCCCC(NC(=O)c2ccc3ccccc3c2)C1=O` (stereo unspecified), the inhibition was -1.22% (inactive).

Turning to `CC(=O)O[C@@]1(C(C)=O)CCC2[C@H]3C=C(C)C4=CC(=O)CC[C@@]4(C)C3CC[C@]21C` (stereo partly specified), the inhibition was -2.78% (inactive).

Regarding `CCOC(=O)C1CCN(C(=O)C(C)(C)NC(=O)Nc2ccc(F)c(F)c2)CC1`, the inhibition was 6.44% (inactive).

Take `COc1ccc(C(=O)OCC(=O)Nc2ccc3[nH]c(=O)[nH]c3c2)c(OC)c1OC`: the inhibition was 4.24% (inactive).

Take `COC(=O)C1CN(Cc2cn(Cc3ccc(F)cc3)nn2)CCS(=O)(=O)N1Cc1ccc(Cl)cc1` (stereo unspecified): the inhibition is 0.64% (inactive).

For the compound `COC(=O)[C@H](C(C)C)N1CCc2nnn(Cc3ccc(C)cc3)c2-c2ccccc2S1(=O)=O`, the inhibition was 0.55% (inactive).

For `COC(=O)[C@]12C[C@H](CC(=O)N3CCN(C(=O)C4CC4)CC3)C(=O)N(CCC3=CCCCC3)C1=C[C@H](C(C)C)O[C@@H]2C1CC1`, the inhibition was -0.79% (inactive).

As for `O=C(CSc1nnc(-c2cccc(Cl)c2)n1Cc1ccco1)Nc1ccc(OCc2ccccc2)cc1`, the inhibition was 2.27% (inactive).
